The values below come from PubChem BioAssay (Tox21).

Test [1] can be described thus: A CellTox Green Cytotoxicity Assay to monitor cytotoxicity in HepG2 cells - 0 hour (AID 1224882). Also: nearly all actives have a fitted effect of over 35% in size. Put shortly: (§1)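 Measurements at 0, 8, 16, 24, 32 and 40 h of treatment captured CellTox Green fluorescence in HepG2 cells that had been co-plated with reagent and preincubated 5 h at 37 C/5% CO2.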
Test [2] in a line: A CellTox Green Cytotoxicity Assay to monitor cytotoxicity in HepG2 cells - 32 hour (AID 1224883). Also: nearly all actives have a fitted effect of over 50% in size. The gist of the method: as §1
Test [3] can be described thus: A CellTox Green Cytotoxicity Assay to monitor cytotoxicity in HEK293 cells - 8 hour (AID 1224884). Also: nearly all actives have a fitted effect of over 35% in size. The gist of the method:
(§2)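 Tox21 screen in HEK293: membrane-impermeant cyanine dye fluoresces on binding dead-cell DNA; compound pinned 5 h post-seeding, plates held at 37 C, signal read repeatedly through 40 h.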

Test [4] is described as follows: qHTS RealTime-Glo MT Cell Viability Assay in HepG2 cells - 16 hour (AID 1224885). Also: nearly all actives have a fitted effect of over 50% in size. Put shortly: (§3)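 Viability was tracked continuously by NanoLuc luminescence from prosubstrate reduced by living HepG2 cells, at successive time points over 40 h of compound exposure. Cells with reagent were preincubated 5 h at 37 °C before compound addition.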
On the technique in general: Quantitative high-throughput screening tests each substance at several concentrations.

Test [5] can be described thus: qHTS RealTime-Glo MT Cell Viability Assay in HEK293 cells - 24 hour (AID 1224886). Also: top concentration of the series differs between compounds; nearly all actives have a fitted effect of over 50% in size. The gist of the method: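 Viability tracked continuously by luminescence as live cells reduce a prosubstrate for NanoLuc; HEK293 cells preincubated 5 h, compound-treated at 37 C, and read at 0, 8, 16, 24, 32 and 40 h.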
The nature of test [6]: qHTS RealTime-Glo MT Cell Viability Assay in HEK293 cells - 8 hour (AID 1224887). Also: top concentration of the series differs between compounds; nearly all actives have a fitted effect of over 50% in size. Put shortly: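 HEK293 + NanoLuc + prosubstrate, 600 cells/well; 5 h, 37 C/5% CO2; compound 23 nL in DMSO by pintool; 37 C; luminescence read at 0, 8, 16, 24, 32 and 40 h time points.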
The nature of test [7]: A CellTox Green Cytotoxicity Assay to monitor cytotoxicity in HEK293 cells - 16 hour (AID 1224888). Also: nearly all actives have a fitted effect of over 35% in size. The gist of the method:
as §2

A short description of test [8]: qHTS RealTime-Glo MT Cell Viability Assay in HepG2 cells - 0 hour (AID 1224889). Also: nearly all actives have a fitted effect of over 50% in size. Put shortly: as §3
Test [9] in a line: A CellTox Green Cytotoxicity Assay to monitor cytotoxicity in HepG2 cells - 8 hour (AID 1224890). Also: nearly all actives have a fitted effect of over 45% in size. The gist of the method:
as §1

Test [10] is described as follows: qHTS assay to identify small molecule antagonists of the estrogen receptor alpha (ER-alpha) signaling pathway using the BG1 cell line in the presence of 0.1 nM 17-beta-estradiol - cell viability counter screen (AID 1259241). Also: nearly all actives have a fitted effect of over 40% in size. The gist of the method:
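Live-cell protease activity (CellTiter-Fluor fluorescence, 30 min) was read in the same wells after VM7Luc4E2 cells had been exposed to compounds with 0.1 nM 17beta-estradiol for 22 hr at 37C.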

The nature of test [11]: qHTS assay to identify small molecule antagonists of the androgen receptor (AR) signaling pathway using the MDA cell line in the presence of 0.5 nM R1881 - cell viability counter screen (AID 1259242). Also: nearly all actives have a fitted effect of over 45% in size. The gist of the method:
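Concentration-response screen of compounds for toxicity in MDA-kb2 reporter cells: 16 hr at 37C with 0.5 nM R1881, endpoint live-cell protease fluorescence measured in the reporter wells.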

In test [12] the target is Estrogen receptor (Homo sapiens) (UniProt P03372). The test is described as follows: qHTS assay to identify small molecule antagonists of the estrogen receptor alpha (ER-alpha) signaling pathway using the BG1 cell line in the presence of 0.1 nM 17-beta-estradiol (AID 1259244). Also: nearly all actives have a fitted effect of over 50% in size. Put shortly:
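Compounds were tested against 0.1 nM (final) 17beta-estradiol in VM7Luc4E2 cells, which express full-length ER-alpha and an ERE-luciferase reporter; luminescence was recorded following 22 h exposure.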

Test [13] is described as follows: qHTS assay to identify small molecule HDAC inhibitors (AID 1259364). Also: potency is read from the fitted curve at half-maximal effect.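 Also: wild-type HCT-116 cells with endogenous class I/II HDAC activity; nearly all actives have a fitted effect of over 45% in size.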 The gist of the method:
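Screening used wild-type human colon HCT-116 cells incubated overnight, dosed with compounds for 2 hours, and assayed with a homogeneous luminogenic HDAC I/II reagent for 30 minutes at room temperature.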

A short description of test [14]: qHTS assay to identify small molecule HDAC inhibitors - cell viability counter screen (AID 1259365). Put shortly:
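HCT-116 (wild type), 1,500 cells/well, overnight 37C/5% CO2; compound in DMSO 2hr; CellTiter-Glo 30min RT; luminescence read.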

Test [15] can be described thus: qHTS assay to identify small molecule agonists of the sonic hedgehog signaling (Shh) pathway - cell viability counter screen (AID 1259366). Also: nearly all actives have a fitted effect of over 50% in size. Also: potency is read from the fitted curve at half-maximal effect. The gist of the method: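 CellTiter-Fluor fluorescence read-out, 1 hr at 37C, added after 23hr compound exposure. Cells: 3T3 Gli1-Luc, an NIH/3T3 clone with stably integrated Gli1-Luc reporter, plated 4hr before compound.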
Test [16] is described as follows: qHTS assay to identify small molecule antagonists of the sonic hedgehog signaling (Shh) pathway - cell viability counter screen (AID 1259367). Also: nearly all actives have a fitted effect of over 55% in size. The gist of the method: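 Fluorescence read-out (CellTiter-Fluor, 1 hr at 37C) taken after 23 hr compound treatment of 3T3 Gli1-Luc cells stimulated with conditioned medium. Cells were seeded at 2,000 per well and pre-incubated 4 hr.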

Test [17] in a line: qHTS assay to identify small molecule agonists of the sonic hedgehog signaling (Shh) pathway (AID 1259368; calls by dose curve;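 also: NIH/3T3-derived 3T3Gli1-Luc cells carrying a stable Gli1-driven firefly luciferase reporter; series mostly up to about 92 µM; nearly all actives have a fitted effect of over 15% in size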). The gist of the method:
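Hedgehog pathway agonism scored by increased firefly luciferase luminescence in 3T3Gli1-Luc cells treated 24 hr at 37 C; detection used a 30 min room-temperature reagent incubation.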

The nature of test [18]: A CellTox Green Cytotoxicity Assay to monitor cytotoxicity in HEK293 cells - 32 hour (AID 1224881). Also: nearly all actives have a fitted effect of over 40% in size. Put shortly:
as §2

Test [19] is described as follows: qHTS assay to identify small molecule phospholipidosis (PLD) inducers (AID 1259344; active = well fitted curve in the direction sought with a large enough effect; an effect the other way counts as inactive or inconclusive). The gist of the method: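 Read-out is LipidTOX Red fluorescence (ex 595/em 615) imaged in HepG2 cells after 24 h compound exposure at 37 C, with Hoechst nuclear counterstain (ex 352/em 461) allowing per-cell normalisation.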
Test [20] addresses Androgen receptor (Homo sapiens) (UniProt P10275). The test is described as follows: qHTS assay to identify small molecule antagonists of the androgen receptor (AR) signaling pathway using the MDA cell line in the presence of 0.5 nM R1881 (AID 1259243). Also: nearly all actives have a fitted effect of over 50% in size. Put shortly: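 With R1881 held at 0.5 nM (final), compound effects on MMTV-luciferase expression in MDA-kb2 cells were scored by luminescence after a 16 hr, 37C incubation.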

Values without a mark were called inactive. Results filed as inconclusive are left out. Calls of active or inactive are those of the source. Unless noted, calls follow the shape of the dose curve; as a rule, active = well fitted curve in the direction sought with a large enough effect in the repeat runs; inconclusive = weak or mixed curves; inactive = no such curve, though single readings can be large; an effect the other way counts as inactive or inconclusive.
% is scaled to controls: 0 for no effect and ±100 for the full control effect.

Sequence of Estrogen receptor (Homo sapiens) (P03372 whole entry, looked up): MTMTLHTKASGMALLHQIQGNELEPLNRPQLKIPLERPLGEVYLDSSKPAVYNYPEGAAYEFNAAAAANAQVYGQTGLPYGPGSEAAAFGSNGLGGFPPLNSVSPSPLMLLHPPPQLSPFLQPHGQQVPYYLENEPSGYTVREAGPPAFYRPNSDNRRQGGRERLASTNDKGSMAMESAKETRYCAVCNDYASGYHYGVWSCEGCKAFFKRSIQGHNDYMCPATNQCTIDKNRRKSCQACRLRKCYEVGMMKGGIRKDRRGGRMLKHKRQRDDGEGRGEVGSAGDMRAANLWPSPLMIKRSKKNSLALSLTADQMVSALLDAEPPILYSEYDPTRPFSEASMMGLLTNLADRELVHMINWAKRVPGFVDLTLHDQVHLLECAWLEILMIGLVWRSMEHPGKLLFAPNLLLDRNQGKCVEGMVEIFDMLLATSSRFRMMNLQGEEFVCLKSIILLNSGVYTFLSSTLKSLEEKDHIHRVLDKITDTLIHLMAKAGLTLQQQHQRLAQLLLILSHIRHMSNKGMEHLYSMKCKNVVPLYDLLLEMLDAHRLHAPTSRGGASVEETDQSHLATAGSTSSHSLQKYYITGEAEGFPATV
Sequence of Androgen receptor (Homo sapiens) (P10275 whole entry, looked up): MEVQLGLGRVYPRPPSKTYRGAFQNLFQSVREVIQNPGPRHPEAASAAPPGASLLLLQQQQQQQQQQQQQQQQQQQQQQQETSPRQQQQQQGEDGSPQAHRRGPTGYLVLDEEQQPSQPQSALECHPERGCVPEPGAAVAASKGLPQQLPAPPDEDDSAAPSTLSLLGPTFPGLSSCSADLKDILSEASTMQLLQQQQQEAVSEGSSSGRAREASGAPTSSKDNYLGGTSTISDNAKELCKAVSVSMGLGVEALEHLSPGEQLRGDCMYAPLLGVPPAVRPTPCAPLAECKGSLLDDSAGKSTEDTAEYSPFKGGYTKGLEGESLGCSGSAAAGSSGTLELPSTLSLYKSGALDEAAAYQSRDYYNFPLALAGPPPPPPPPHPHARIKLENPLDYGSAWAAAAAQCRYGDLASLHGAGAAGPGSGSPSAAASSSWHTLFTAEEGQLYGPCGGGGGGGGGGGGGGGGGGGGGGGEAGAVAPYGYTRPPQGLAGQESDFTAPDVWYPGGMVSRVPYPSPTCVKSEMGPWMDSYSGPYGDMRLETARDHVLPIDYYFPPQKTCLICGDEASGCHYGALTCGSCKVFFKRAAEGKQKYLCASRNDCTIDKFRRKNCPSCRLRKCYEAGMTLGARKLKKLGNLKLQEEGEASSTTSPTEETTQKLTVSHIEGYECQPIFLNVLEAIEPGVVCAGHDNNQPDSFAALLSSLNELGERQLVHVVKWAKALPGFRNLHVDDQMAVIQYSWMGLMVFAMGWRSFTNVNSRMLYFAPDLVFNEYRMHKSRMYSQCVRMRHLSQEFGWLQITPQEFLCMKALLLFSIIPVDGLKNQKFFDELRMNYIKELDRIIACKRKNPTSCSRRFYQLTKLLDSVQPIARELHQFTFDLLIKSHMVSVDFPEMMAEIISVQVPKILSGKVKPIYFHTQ

`CCCCCC(=O)OCCc1ccccc1`: the Potency entry in test [1], in test [2], in test [5], in test [6], in test [8] and in test [13] was “inactive” in each case. In addition, the Potency result in [15] and in [16] was “inactive” in each case. Further, the outcome in [3], in test [4], in [7], in test [9], in [10] and in test [11] was inactive. Further, the outcome in test [12], in test [14] and in test [17] was inactive.
Consider `Cc1cccc(C)c1NC(=O)CC12CCCN1CCC2`, for which the call in test [18], in [3], in [4], in [7], in [9] and in [10] was inactive. For the same molecule, the result in [11], in test [12], in test [19], in [14] and in test [17] was inactive. The Potency result in test [6], in [8], in [13], in test [15] and in [16] was “inactive” in each case.
As for `CC(=O)O[C@@]12CO[C@@H]1C[C@H](O)[C@@]1(C)C(=O)[C@H](O)C3=C(C)[C@@H](OC(=O)[C@H](O)[C@@H](NC(=O)OC(C)(C)C)c4ccccc4)C[C@@](O)([C@@H](OC(=O)c4ccccc4)[C@H]21)C3(C)C`, the molecule was classed as inactive in test [18], in test [3], in test [4], in test [7], in [9] and in test [10]. Moreover, the outcome in test [11], in [12], in [19], in [14] and in test [17] was inactive. Moreover, the Potency result in test [1], in test [6], in test [8], in test [20] and in test [13] was “inactive” each time. In test [15], the Potency was 6.68 µM (active).
As to `CC1=C(C/C=C(\C)CCC[C@H](C)CCC[C@H](C)CCCC(C)C)C(=O)c2ccccc2C1=O`, the call in test [18], in [3], in test [4], in test [7], in test [9] and in test [10] was inactive. Besides, the result in [11], in test [14] and in test [17] was inactive. The Potency result in test [1], in test [6], in test [8], in [13] and in [15] was “inactive” in each case.
`OCCCCCO`: the molecule was called inactive in test [18], in test [3], in test [4], in test [7], in [9] and in test [11]. Further, the outcome in test [12], in test [14] and in test [17] was inactive. Moreover, the Potency result in test [1], in test [5], in test [6], in [8], in test [13] and in [15] was “inactive” each time. Also, the Potency result in test [16] is “inactive”.
On to `CCCCS(=O)(=O)N[C@@H](Cc1ccc(OCCCCC2CCNCC2)cc1)C(=O)O`, for which the Potency result in [1], in test [2], in [5], in test [6], in test [8] and in [20] was “inactive” each time. Also, the Potency result in test [13], in test [15] and in test [16] was “inactive” each time. Besides, the molecule was called inactive in test [3], in test [4], in test [7], in [9], in [10] and in test [11]. The outcome in test [12], in [14] and in test [17] was inactive. Further, the PLD induction in test [19] was -2.88% [at 1.53 µM].
For the molecule `CN1CC(=O)N/C1=N/C(=O)Nc1cccc(Cl)c1`, the Potency result in test [1], in test [2], in test [5], in [6], in test [8] and in [15] was “inactive” in each case. Further, the Potency entry in [16] is “inactive”. In addition, the outcome in test [3], in test [4], in [7], in test [9], in test [10] and in [11] was inactive. Moreover, the result in test [12], in test [14] and in test [17] was inactive. Also, in test [13], the Potency is 4.22 µM (active).
`CCCCCCC#CC(=O)OC`: the Potency entry in test [1], in test [5], in test [6], in [8], in test [13] and in [15] was “inactive” throughout. Moreover, the outcome in [3], in test [4], in test [7], in test [9], in [10] and in test [11] was inactive. In test [17], the call was inactive.
